Compound activity: PubChem BioAssay, several laboratories
MazEF act = MazEF (E. coli) toxin RNase activation. P0AE70. FAM/BHQ RNA-DNA oligo cleavage fluorescence, 5 h. activation, % at 20 µM. 350,000 tested, 0.32% active. AID 504720; in the data active means activation above about 50%
Target sequence (P0AE70 whole entry, looked up): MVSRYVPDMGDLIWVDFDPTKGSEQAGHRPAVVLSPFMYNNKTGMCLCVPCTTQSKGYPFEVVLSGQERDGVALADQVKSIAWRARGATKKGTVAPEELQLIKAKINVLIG
BJeLR lethal = kills HRASV12-expressing BJeLR cells; BJeLR (HRASV12) viability, CellTiter-Glo ATP luminescence, 48 h; inhibition, % (no concentration beside the values); 300,000 tested, 0.17% active; in the data active means inhibition above about 50%
PfHsp40 rescue = restores yeast growth despite PfHsp40 toxicity | 340,000 tested, 0.68% active | S. cerevisiae expressing PfHsp40, growth rescue, ATP luminescence | growth rescue, % at 12.5 µM; in the data active means growth rescue above about 28%, passing the limit was not always enough;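 further: yeast W303a lacking pdr1 and pdr3 grown in galactose medium; growth measured after three days at 30 °C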
3CLpro inhibitor = SARS-CoV 3CLpro protease inhibition; P0C6X7; recombinant SARS-CoV 3CLpro, quenched FRET peptide cleavage; inhibition, % at 6 µM; 290,000 tested, 0.14% active; AID 1706; in the data active means inhibition above about 12%
Mtb BioA inh = BioA (M. tuberculosis) enzyme inhibition | purified M. tuberculosis BioA enzyme, plate reader | inhibition, % at 9.99 µM | 360,000 tested, 0.096% active | AID 602481; in the data active means inhibition above about 40%
Y pestis TopoI = inhibitors of Yersinia pestis topoisomerase I; Y. pestis Topo-I cleavage product accumulation, plate reader; activity, % at 10 µM; 360,000 tested, 0.064% active; in the data active means activity above about 50%, passing the limit was not always enough
An asterisk follows results filed as active; . = no result shown; + = active, no number. Most compounds without a hit are left out; they make up all but 1.1% or so of the library.

SMILES | MazEF act | BJeLR lethal | PfHsp40 rescue | 3CLpro inhibitor | Mtb BioA inh | Y pestis TopoI
CCCCc1ccc(NC(=O)CN(C)CC(=O)Nc2ccccc2Cl)cc1 | 1 | -7 | 36* | 1 | -1 | 30
O=C(CN1CCN(c2ccccn2)CC1)Nc1ccc(F)cc1 | 3 | 1 | -1 | 1 | 4 | 0
Cc1ccc(C)n1-c1ccc(-c2nnco2)cc1 | . | -4 | 2 | -2 | -1 | -8
CCc1ccc(S(=O)(=O)N(C(=O)c2ccncc2)c2ccc(OC(=O)c3ccncc3)cc2)cc1 | 2 | -19 | 234* | 0 | 18 | 19
Cc1ccc(-n2c(Cl)c(Cl)nc(Cl)c2=O)cc1 | 4 | . | 42* | 4 | . | -2
CCCC#Cc1ccc2c(c1)O[C@@H](CN(C)C(=O)CC1CC1)[C@H](C)CN([C@H](C)CO)S2(=O)=O | . | . | . | . | 4 | .
Cc1ccc(C)c(S(=O)(=O)NC(C)C(=O)Nc2ccc(-c3nc4ccccc4s3)cc2)c1 (stereo not drawn) | 52* | 5 | 0 | 3 | 0 | -3
S=C(NCc1ccco1)Nc1cccc(Cl)c1 | -1 | -17 | 4 | -1 | . | 4
COc1ccc(CC(=O)Nc2ccc(OC)nc2)cc1 | -2 | 2 | -1 | 0 | -2 | 1
COc1cccc(C(=O)Nc2ccccc2N2CCCC2)c1 | 11 | 4 | 0 | 3 | 0 | -7
CC1=C/C(=N\OS(=O)(=O)c2ccccc2)C(C(C)C)=CC1=O | 4 | . | 46* | 0 | . | 6
COc1cccc(-c2ccc3c(c2)[C@@H]2[C@@H](CCN2C(=O)c2cccc(F)c2)[C@H](CO)N3)c1 | . | . | . | . | -2 | .
COc1ccc(-c2cc(C(F)(F)F)c3c(N)c(C(=O)NCCSC)sc3n2)cc1 | 618* | -6 | 4 | 1 | -9 | 20
C[C@H](O)C#Cc1ccc2c(c1)O[C@@H](CN(C)C(=O)CN(C)C)[C@@H](C)CN([C@H](C)CO)S2(=O)=O | . | . | . | . | 3 | .
S=c1[nH]nc(-c2ccco2)n1-c1ccc(Br)cc1 | 6 | -6 | 43* | . | 1 | -2
NC1=NC[C@@H](Cc2ccc(O)cc2)N1CCC12CC3CC(CC(C3)C1)C2 | -1 | 1 | 48* | . | 3 | 23
O=C(Nc1ccc(N2CCOCC2)cc1)c1cc2c(s1)CCCCC2 | 6 | 2 | 5 | 3 | . | 3
Cc1cccc2sc(NNC(=O)c3ccc(S(=O)(=O)N4CCCC(C)C4)cc3)nc12 (stereo not drawn) | 12 | 11 | 356* | 3 | -1 | 21
CCCN(C)C[C@@H]1Oc2cc(C#Cc3cccc(F)c3)ccc2S(=O)(=O)N([C@H](C)CO)C[C@@H]1C | . | . | . | . | 4 | .
Oc1[nH]c2ccccc2c1N=Nc1cccc(Cl)c1 | 362* | 15 | . | 5 | -6 | 1
Clc1ccc(/C=C/c2nc3ccccc3[nH]2)cc1 | 67* | 16 | -3 | 4 | 0 | 8
Cc1ccc2[nH]c(=O)c(CN(Cc3cccs3)Cc3nnnn3CC3CCCO3)cc2c1 (stereo not drawn) | -14 | -11 | 105* | 0 | 3 | 28
CC(=O)Nc1ccc(N/C=C/C(=O)c2ccc(Cl)cc2)cc1 | 57* | -5 | 2 | 5 | -1 | -4
CCOC(=O)N1CCN(c2ncnc3c2oc2nc(C(C)C)c4c(c23)CCC4)CC1 | 55* | -9 | 1 | 5 | -2 | -8
CN1C/C(=C/c2ccncc2)C(=O)/C(=C/c2ccncc2)C1 | -11 | 72* | -2 | -5 | -1 | -9
SMILES | MazEF act | BJeLR lethal | PfHsp40 rescue | 3CLpro inhibitor | Mtb BioA inh | Y pestis TopoI
C=CCn1c(O)c(C=Nc2ccc(F)cc2)c(=O)[nH]c1=O | 9 | -14 | -2 | 0 | -2 | 3
COc1ccc(-c2ccc3c(c2)C2CC3CCN2C(=O)C2CCCCC2)cc1 (stereo not drawn) | -1 | . | 0 | . | -1 | 26
O=C(O)CSc1cc(NS(=O)(=O)c2cccc([N+](=O)[O-])c2)c2ccccc2c1O | -32 | -8 | 96* | 3 | 0 | -11
COCC(=O)N(C)C[C@@H]1Oc2ncc(C#C[C@@H](C)O)cc2C(=O)N([C@@H](C)CO)C[C@H]1C | . | . | . | . | -1 | .
CCOc1ccc(S(=O)(=O)n2cc(F)c(=O)[nH]c2=O)cc1 | 0 | 0 | 144* | -1 | . | -1
O=C(Nc1cccc(-c2nc3ccccc3s2)c1)c1cc(=O)c2ccccc2o1 | -14 | -16 | -1 | -6 | . | 7
Cc1c(C(=O)O)cccc1-c1ccc(/C=N/Nc2ccc(Br)cc2)o1 | 2 | 4 | 355* | 6 | 57* | -6
O=C(N[C@H]1CC[C@H](CC(=O)N2CCc3ccccc3C2)O[C@@H]1CO)C1CC1 | . | . | . | . | 0 | .
COc1ccc(C(=O)O/N=C/c2c(C(F)(F)F)nn(C)c2SCc2ccccc2Cl)cc1 | 2 | 2 | -1 | -5 | . | 46
CCN1C(=S)SC(=O)C1=C1C=C(C)OC(C)=C1 | + | 1 | -1 | 2 | -2 | -1
C/C(=N\Nc1ncnc2sc(C)c(C)c12)c1ccccn1 | -61 | 80* | 20 | -6 | -6 | -12
CC1CCCN(c2ccc([N+](=O)[O-])cc2C(=O)c2ccccc2)C1 (stereo not drawn) | 0 | 58* | -1 | 2 | . | 22
COc1ccccc1C#Cc1ccc([C@H]2[C@H](CO)N3CCCCN(C(=O)C4CCCC4)C[C@@H]23)cc1 | . | . | . | . | -5 | .
CN(C)C(=O)C[C@H]1C[C@H]2c3cc(NC(=O)c4ccc5c(c4)OCO5)ccc3O[C@H]2[C@H](CO)O1 | . | . | . | . | 1 | .
O=S(=O)(Nc1ccccc1C(F)(F)F)c1ccc(-c2ccccn2)s1 | 0 | 0 | 28* | 2 | 0 | 4
COC(=O)C[C@H]1CC[C@H]2[C@H](COc3ccc(NC(=O)Nc4cccc(C)c4)cc3C(=O)N2C)O1 | . | . | . | . | -1 | .
COc1cccc(-n2nnc3c(=O)n(Cc4cccc(F)c4)cnc32)c1 | -9 | -5 | -2 | -2 | -3 | -7
N=C(N)c1ccc(OCCCCCOc2ccc(C(=N)N)cc2)cc1 | 12 | -3 | 112* | -6 | -3 | 8
O=C(CSc1nnc(-c2ccccc2O)n1Cc1ccccc1)NNC(=O)c1ccccc1O | -1 | -3 | 305* | -2 | . | -1
Cc1ccc2c(c1)c1c(n2CC(O)CNC(C)(C)C)CCCC1 (stereo not drawn) | 8 | . | 1 | -2 | -3 | -12
Cc1ccc2[nH]c3c(c2c1)CCCC3NC(=O)CCl (stereo not drawn) | 13 | 60* | 4 | -2 | 0 | -16
CCc1ccc2[nH]c(=O)c(C3C(C#N)=C(N)Oc4c3ccc3cccnc43)cc2c1 (stereo not drawn) | 3 | -1 | 80* | -4 | 4 | 7
